This excerpt belongs to a sample that is enriched for hits.
DENV2 CPE rescue – protects cells from dengue virus 2 cytopathic effect; DENV2-infected cells, cytopathic effect rescue, plate reader; CPE inhibition, % at 9.99 µM; 1.7% of 350,000 active; in the data active = CPE inhibition above about 20%, passing the limit was not always enough; inconclusive = no clear call, values can overlap the other calls; tested in BHK-21 cells;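 also: 0% = median of neutral control wells and 100% = median of positive control wells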
N-glyco inh – N-linked glycosylation inhibition | D54 ERlucT glycosylation luciferase reporter, 24 h; percent of 100 nM tunicamycin response | reporter increase, % at 12.5 µM | 0.23% of 360,000 active;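 active = mean luciferase reporter signal, scaled so untreated is 0 and the glycosylation-blocking control 100, at or above a set limit in every replicate; inconclusive = mean reaches the limit but not every replicate does; inactive = mean below the limit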;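 also: luciferase carries N-glycosylation sites so blocking glycosylation raises the light; 0% = median of neutral control wells and 100% = median of 100 nM tunicamycin wells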
PglD DTNB – PglD (C. jejuni) enzyme inhibition; purified PglD enzyme, DTNB colorimetric CoA detection; inhibition, % at 12.5 µM; 0.098% of 360,000 active; AID 602405; in the data active = inhibition above about 16%, passing the limit was not always enough; inconclusive = no clear call, values can overlap the other calls
Rtt109 Vps75 – blocks Candida albicans Rtt109/Vps75 acetyltransferase activity | inhibition, % at 34.9 µM | 0.16% of 330,000 active | Q5AAJ8 | purified Rtt109/Vps75, ThioGlo CoA-SH fluorescence, 4 h | AID 540336;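 active = inhibition of at least 50% in every replicate; inconclusive = best replicate reaches 50% inhibition but some replicates fall short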
Target sequence (Q5AAJ8 whole entry, looked up): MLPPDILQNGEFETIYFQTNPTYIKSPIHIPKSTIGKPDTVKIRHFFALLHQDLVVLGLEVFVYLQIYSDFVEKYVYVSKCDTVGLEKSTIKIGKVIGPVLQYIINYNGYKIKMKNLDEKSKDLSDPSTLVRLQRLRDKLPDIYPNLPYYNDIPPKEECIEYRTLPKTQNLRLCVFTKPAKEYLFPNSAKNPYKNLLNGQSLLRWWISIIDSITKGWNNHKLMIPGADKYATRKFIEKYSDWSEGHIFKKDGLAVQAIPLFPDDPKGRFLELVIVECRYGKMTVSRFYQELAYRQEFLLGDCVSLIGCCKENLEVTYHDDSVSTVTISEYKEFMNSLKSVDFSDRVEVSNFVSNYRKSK
The depositor's hits bear a star; u = inconclusive; x = not tested or not shown; ! = not active in a repeat.

SMILES	DENV2 CPE rescue	N-glyco inh	PglD DTNB	Rtt109 Vps75
Cc1cc(NC(=O)CSCC(=O)Nc2nc3ccccc3s2)no1	45*	5	0	-1
C[C@H]1CN([C@@H](C)CO)S(=O)(=O)c2ccc(Br)cc2O[C@H]1CN(C)S(=O)(=O)c1ccccc1F	3	0	3	x
C[C@H](CO)N1C[C@H](C)[C@@H](CN(C)C(=O)C2CCC2)Oc2cc(-c3cncnc3)ccc2S1(=O)=O	29*	x	2	x
C[C@H](O)C#Cc1ccc2c(c1)O[C@H](CN(C)CC1CCCCC1)[C@H](C)CN([C@H](C)CO)S2(=O)=O	0	x	-4	x
C#CCOCCOCCOCCNc1nc(N2CCN(C(=O)[C@H](CCCN=C(N)N)n3cc(C(N)[C@@H](C)CC)nn3)CC2)nc(N2CCN(C(=O)[C@H](CC(N)=O)n3cc([C@@H](N)C(C)C)nn3)CC2)n1 (stereo partly drawn)	37*	3	0	29
COc1ccc(NC(=O)Nc2ccc3c(c2)CC(=O)N([C@H](C)CO)C[C@H](C)[C@H](CN(C)C(=O)NC2CCCCC2)O3)cc1	29*	x	4	x
CC(=O)N(C)C[C@H]1Oc2ncc(C#CC(C)(C)O)cc2C(=O)N([C@@H](C)CO)C[C@@H]1C	30*	x	1	x
Cc1ccc2sc(C)[n+](CCO)c2c1	-2	1	6	104*
C[C@@H]1CN([C@@H](C)CO)C(=O)c2cc(NC(=O)CCCN(C)C)ccc2O[C@@H](C)CCCCO[C@@H]1CN(C)S(=O)(=O)c1ccc(F)cc1	44*	x	-3	x
N#C[C@@H]1[C@H](c2ccc(C#CC3CCCC3)cc2)[C@@H](CO)N1S(=O)(=O)c1ccccc1	50*	x	1	x
CC(=O)N[C@H]1CC[C@@H](CCNC(=O)C2CCCC2)O[C@@H]1CO	27*	x	1	x
O=C(C[C@H]1C[C@@H]2c3cc(NC(=O)c4ccc5c(c4)OCO5)ccc3O[C@@H]2[C@H](CO)O1)NC1CCCC1	-7	x	2	x
O=S(=O)(c1ccccc1F)N1CC[C@@H]2[C@H]1c1cc(-c3ccccc3F)ccc1N[C@@H]2CO	40*	x	-4	x
COc1ccc(-c2cn(CC[C@@H]3CC[C@H](NC(=O)Cc4ccccn4)[C@@H](CO)O3)nn2)cc1	22*!	x	3	x
O=C(C[C@H]1C=C[C@H](NC(=O)NC2CCCCC2)[C@H](CO)O1)NCc1ccc(F)cc1	28*	x	1	x
CNCCC=C1c2ccccc2C=Cc2ccccc21	2	0	1	2
COc1ccc(NC(=O)N(C)C[C@@H]2Oc3ccc(NC(=O)CCN4CCOCC4)cc3C(=O)N([C@H](C)CO)C[C@H]2C)cc1	-6	x	2	x
CC1CCN(C(=O)COC(=O)c2cc3ccccc3oc2=O)CC1	54*	0	1	9
C[C@@H]1CCCCO[C@@H](CN(C)CC2CCCCC2)[C@H](C)CN([C@@H](C)CO)C(=O)c2cc(NS(=O)(=O)c3ccccc3)ccc2O1	4	x	0	x
C=CCC[C@H](Cc1ccc(F)cc1)C(=O)OC[C@H](Cc1c[nH]c2ccccc12)NC(=O)[C@@H](CC=C)CC(=O)N(CCO)Cc1ccccc1	x	-4	-3	1
CO[C@@H]1CN(C)C(=O)c2cc(NS(C)(=O)=O)ccc2OC[C@@H](C)N(Cc2ccccc2)C[C@H]1C	-8	x	-1	x
CC(C)CC#Cc1ccc2c(c1)O[C@H](CN(C)Cc1cncnc1)[C@H](C)CN([C@H](C)CO)S2(=O)=O	-3	x	0	x
CCn1c2c(n(C(C)=O)c1=O)C[C@@H](c1ccccc1)[C@@H](C)[C@@H](C(=O)N1CCCC1)C2	50*	x	x	x
COCC(=O)N1CC2(C1)[C@H](c1ccc(-c3cccc(F)c3)cc1)[C@H](CO)N2C(=O)COC	-2	x	x	x
O=C(Nc1ccc(N2CCCC2)c(Cl)c1)c1ccc([N+](=O)[O-])o1	1	46*	x	16
SMILES	DENV2 CPE rescue	N-glyco inh	PglD DTNB	Rtt109 Vps75
COc1ccc(S(=O)(=O)N(C)C[C@H]2Oc3c(NC(=O)C4CCCCC4)cccc3C(=O)N([C@H](C)CO)C[C@H]2C)cc1	-5	x	-2	x
O=C(N[C@@H]1CC[C@H](CCNC(=O)C2CCCCC2)O[C@@H]1CO)c1ccncc1	0	x	2	x
O=C(NCCc1ccncc1)[C@H]1[C@H](CO)[C@H]2Cn3c(ccc(-c4cccc(F)c4)c3=O)[C@@H]1N2	-10	x	-1	x
COc1ccc2o/c(=N\O)c(C(=O)Nc3ccc(C)cc3)cc2c1	25*	1	x	5
O=C(NCCN1CCCC1)[C@H]1N[C@H]2c3ccc(-c4ccccc4)c(=O)n3C[C@H]2[C@@H]1CO	85*	x	2	x
C[C@H]1CN=C(Nc2ccccc2)N1CCCC1CCCC1	58*	-3	1	0
COc1cc2c(cc1OC)C(c1ccccc1)N(C(=O)c1ccccc1)CC2 (stereo not drawn)	-2	34*	0	-4
O=c1[nH]c(=O)n([C@H]2C[C@H](O)[C@@H](CO)O2)cc1I	-7	55*	-2	-9
CC(C)(C)CN1C(=O)C(=O)NC[C@@H]1CC1CCCCC1	-3	x	x	x
C[C@H]1CN([C@@H](C)CO)C(=O)Cc2cc(NC(=O)NC3CCCCC3)ccc2O[C@@H]1CN(C)CC1CCCCC1	u	x	0	x
COc1ccccc1-c1ccc([C@H]2[C@@H](CO)N(C(=O)NC3CCCC3)[C@H]2C#N)cc1	5	x	x	x
Cc1ccc(S(=O)(=O)N(C)C[C@H]2Oc3ccc(NC(=O)Cc4ccccc4)cc3C(=O)N([C@H](C)CO)C[C@@H]2C)cc1	66*	x	4	x
C[C@@H](CN1C2=NC[C@H](Cc3ccccc3)N2C[C@H]1Cc1ccc(O)cc1)NC(=O)CCC1CCCCC1	41*	-3	4	15
O=C(CSc1ncccc1C(=O)O)c1ccccc1F	6	0	x	-1
CN(Cc1ccccc1)c1ccc(C(CC(N)=O)NC(=O)Cc2cccc3ccccc23)cc1[N+](=O)[O-] (stereo not drawn)	-4	-1	-3	0
O=C(CCN1CCCCC1)NCC[C@@H]1CC[C@@H](NC(=O)C2CCCC2)[C@@H](CO)O1	0	x	2	x
CCC(=O)Nc1ccc2c(c1)C(=O)N(C)C[C@@H](OC)[C@@H](C)CN(C(C)=O)[C@@H](C)CO2	32*	x	8	x
C[C@@H]1CN([C@@H](C)CO)C(=O)c2cc(C#CCC3CCCC3)cnc2O[C@H]1CN(C)S(=O)(=O)c1cccs1	38*	x	-3	x
Cc1noc(C)c1S(=O)(=O)Nc1ccc2c(c1)C(=O)N([C@@H](C)CO)C[C@H](C)[C@@H](CN(C)C(=O)Nc1ccc3c(c1)OCO3)O2	2	x	-12	x
C[C@@H]1CN([C@H](C)CO)C(=O)c2cc(NC(=O)Nc3ccc(C(F)(F)F)cc3)ccc2O[C@@H]1CN(C)Cc1ccc(Cl)c(Cl)c1	46*	x	-3	x
C[C@@H]1CN([C@H](C)CO)C(=O)c2cc(NC(=O)Nc3ccc(F)cc3)ccc2O[C@@H](C)CCCCO[C@H]1CN(C)C(=O)NC1CCCCC1	21*	x	2	x
C[C@@H]1CCCCO[C@H](CN(C)Cc2ccc(C(=O)O)cc2)[C@H](C)CN([C@H](C)CO)C(=O)c2cc(NC(=O)c3ccccc3)ccc2O1	16	x	8	x

Screening data from PubChem BioAssay.
